# PubChem BioAssay (EPA / NIEHS)
# Calls of active or inactive are those of the source. Rule for the calls: active = hit-call score of the fitted dose curve at least 0.9, where 1 is the maximum; inactive = score below 0.9.
# Read-out: Cytochrome P450 3A7 (Homo sapiens) (UniProt P24462)
# Assay: LTEA_HepaRG_CYP3A7: Life Technologies and Expression Analysis (LTEA) Assay for CYP3A7 using HepaRG (AID 2283492)
# Settings: mRNA level, 48 h; actives raise or lower the signal
# Experimental: LTEA_HepaRG is a cell based, multiplexed-readout assay that uses HepaRG, a human liver cell line, with measurements taken at 48 hours after chemical dosing on a 96-well plate.LTEA_HepaRG_CYP3A7 is one of 102 assay component(s) measured in the LTEA HepaRG cell culture assay. It is a marker of NR mediated metabolism/Undifferentiated hepatocyte.Data from the assay component LTEA_HepaRG_CYP3A7 was analyzed into 1 endpoint. This assay endpoint, LTEA_HepaRG_CYP3A7, was analyzed with bidirectional fitting relative to DMSO as the negative control and baseline of activity. Using a type of inducible reporter, measures of mRNA induction for gain or loss-of-signal activity can be used to understand regulation of transcription factor activity. To generalize the intended target to other relatable targets, this assay endpoint is annotated to the cyp intended target family, where the subfamily is xenobiotic metabolism.
# A total of 1060 chemcials from the ToxCast library were tested in eight-point concentration-response experiments. Cell culture and cytotoxicity assays were conducted at Thermo Fisher Scientific's Custom Services facility (Madison, WI). A single lot of human HepaRG cells (Thermo Fisher Scientific, Frederick, MD) was used for the cell culture experiments. 96-well format collagen type I coated plates of human HepaRG cells were prepared using established methods. Briefly, cryopreserved HepaRG cells were thawed, plated at a density of approximately 100,000 cells/well in HepaRG Thaw, Plate, and General Purpose media (HPRG770, Thermo Fisher Scientific), and incubated for 48 hours. 0.5% DMSO was selected as vehicle control to balance the requisite need of DMSO in HepaRG cultures to maintain differentiation (for example, baseline metabolism, proportions of hepatocytes vs. cholangiocytes), while enabling further hepatic receptor pathway activation (for example, PXR and CAR) in response to chemical exposure. 48 hours after plating, the culture medium was replaced with HepaRG Serum-Free Incudtion Media. Cells were exposed to each test chemical in duplicate and maintained in CO2 incubators for another 48 hours. Chemical plates were thawed to room temperature and 200x concentrations of treatment groups were prepared. 8-point conentration-reponse curves were made with the highest exposure at 100 uM, followed by half-log dilutions, all in 0.5% DMSO. Each test plate contained variouse controls, induction positive controls (1mM phenobarbital), cytotoxicity positive controls ([…] aflatoxin B1), vehicle controls (0.5% DMSO), and total lysis controls (0.5% DMSO). Cell morphology images were taken using an Essen IncuCyte FLR automated microscope, with six 96-well plates imaged in about 24 minutes. Images were captured and exported and JPEG files. Spent culture media was transfered to black-well plates for the LDH assay, and remaining media was sorted at -80 C for later use. Cells were treated with RLT buffer and frozen until shipped for gene expression analysis. Total RNA was isolated from the cell suspension in 75 uL of Buffer RLT (Qiagen, Germantown, MD 20874) by Quintiles/Expression Analysis (Durham, NC) using a custom isolation procedure. Total RNA from each plate well was transferred to a preamplification plate. Fluidigm's 96.96 Dynamic ArrayTM (Fluidigm, Amsterdam, the Netherlands) technology was used for gene expression analyses by quantitative reverse transcription polymerase chain reaction (qRT-PCR, performed by Quintiles/Expression Analysis, Durham, NC)89. Standard TaqManTM Assays (Applied Biosystems/ThermoFisher Scientific, Foster City, CA) were used to assess the expression of 93 genes selected based on their selectivity and sensitivity to important hepatic receptors known to be modulated by environmental chemicals; importance in human hepatocyte functionality; and hepatotoxicity. […]
# Sequence of Cytochrome P450 3A7 (Homo sapiens) (P24462 whole entry, looked up): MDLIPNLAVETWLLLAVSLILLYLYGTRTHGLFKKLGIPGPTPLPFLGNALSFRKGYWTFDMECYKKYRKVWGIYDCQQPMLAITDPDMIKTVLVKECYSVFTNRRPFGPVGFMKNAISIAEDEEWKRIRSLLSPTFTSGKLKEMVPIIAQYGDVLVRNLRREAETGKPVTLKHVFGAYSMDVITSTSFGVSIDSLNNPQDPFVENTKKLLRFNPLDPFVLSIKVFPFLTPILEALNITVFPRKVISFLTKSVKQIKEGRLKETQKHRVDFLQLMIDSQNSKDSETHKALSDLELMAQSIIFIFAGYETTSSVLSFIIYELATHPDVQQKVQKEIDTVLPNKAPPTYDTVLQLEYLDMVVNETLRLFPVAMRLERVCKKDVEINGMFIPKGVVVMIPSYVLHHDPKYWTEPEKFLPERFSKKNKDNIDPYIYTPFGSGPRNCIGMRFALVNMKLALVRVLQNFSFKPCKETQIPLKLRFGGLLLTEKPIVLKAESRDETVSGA
SMILES,outcome,AC50
CCCCCCCCCCC,inactive,–
Cc1ccc(C)c(C)c1,inactive,–
Cc1cccc(C)c1O,inactive,–
Cc1oc(-c2ccccc2)nc1CCOc1cccc2c1ccn2CCC(=O)O,–,11.4 µM (active)
CC1(C)CC(N=C=O)CC(C)(CN=C=O)C1 (stereo not given),inactive,–
C=CCc1ccc(O)c(OC)c1,inactive,–
Cc1cc(NC(=O)C(=O)O)cc(C)c1Oc1ccc(O)c2c1CCC2,–,0.0522 µM (active)
COCCOC[C@H](CC1(C(=O)NC2CCC(C(=O)O)CC2)CCCC1)C(=O)Oc1ccc2c(c1)CCC2 (stereo not given in full),inactive,–
Cc1cccc([N+](=O)[O-])c1C,inactive,–
Cc1ccccc1Cl,inactive,–
CCCCCCOCCO,inactive,–
COc1cc(C=O)ccc1O,inactive,–
COC(=O)c1ccc(O)cc1,inactive,–
Cc1ccc(C)c(O)c1C,inactive,–
O=[N+]([O-])C(CO)(CO)CO,inactive,–
CC(=O)C(C)=CC1C(C)=CCCC1(C)C (stereo not given),inactive,–
NC(=O)Cn1c(=O)cc(CCN2CCN(c3nccc4sccc34)CC2)c2ccc(F)cc21,inactive,–
CCCCCCCCCCO,inactive,–
CCCc1cc(=O)[nH]c(=S)[nH]1,inactive,–
COc1cc(-c2nc(NC(=O)c3cc4cc(C)cc(C)c4n3CC(=O)O)sc2CCC2CCCCC2)c(OC)cc1Cl,–,7.24 µM (active)

SMILES,outcome,AC50
Oc1ccc2ccccc2c1N=Nc1ccccc1,–,2.19 µM (active)
C[Si]1(C)O[Si](C)(C)O[Si](C)(C)O[Si](C)(C)O1,inactive,–
CCCCCCCCCCCCCO,inactive,–
COc1ccc2c(c1)c(CC(=O)O)c(C)n2C(=O)c1ccc(Cl)cc1,inactive,–
CNC(=O)[C@H]1O[C@@H](n2cnc3c(NCc4cc(Cl)ccc4OCc4cc(C)no4)ncnc32)[C@H](O)[C@@H]1N,inactive,–
Cc1cc(=O)[nH]c(=S)[nH]1,inactive,–
Clc1cc(Cl)c(Cl)cc1Cl,inactive,–
Cc1nc(C)nc(N2C[C@@H](C)N(c3ccnc([C@@H](C)O)n3)[C@@H](C)C2)n1,–,13.8 µM (active)
CCCCc1ccc2c(n1)[C@@H](c1ccc(OC)cc1C[C@H](C)C(=O)O)[C@H](C(=O)O)[C@H]2c1ccc2c(c1)OCO2,inactive,–
Cc1ccc(C(C)C)c(O)c1,inactive,–
Nc1nc(N)c2nc(CNc3ccc(C(=O)N[C@@H](CCC(=O)O)C(=O)O)cc3)cnc2n1,inactive,–
COCCOCCOC,inactive,–
CNCc1cc(F)ccc1Oc1ccc(Cl)c(Cl)c1,–,77.5 µM (active)
CCc1c(C(=O)NN2CCCCC2)nn(-c2ccc(Cl)cc2Cl)c1-c1ccc(Br)cc1,–,23.1 µM (active)
Oc1ccc2c(c1)OC[C@@H](N1CCC(O)(c3ccc(F)cc3)CC1)[C@H]2O,inactive,–
CCCCCC(=O)O,inactive,–
O=C(OCCCCCOC(=O)c1ccccc1)c1ccccc1,–,2.31 µM (active)
CCCCCCCCCCCCCCCC,inactive,–
O=C(O)Cc1ccccc1Nc1c(Cl)cccc1Cl,inactive,–
NS(=O)(=O)c1cc2c(cc1Cl)NCNS2(=O)=O,inactive,–
